Screening data (PubChem)
Tau FP inhib – blocks human tau fibril formation measured by polarization | P10636 | K18 P301L tau heparin fibrillization, Alexa594 FP, 6 h | Potency, µM (doses to about 57.7 µM), without a hit: at the highest dose activity, negative = inhibition, most hits filed as inhibitors | 0.39% of 280,000 active; note: potency is the fitted concentration of half-maximal effect; nearly all actives have a fitted effect of over 55% in size
Target sequence (P10636 561-689 P618L limits assumed): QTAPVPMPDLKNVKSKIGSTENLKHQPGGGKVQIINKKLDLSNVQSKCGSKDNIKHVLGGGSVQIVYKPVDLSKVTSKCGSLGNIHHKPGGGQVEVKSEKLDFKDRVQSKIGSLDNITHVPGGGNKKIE
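Steps: dispense K18 P301L tau (15 uM plus 0.24 uM Alexa 594 tracer, final) in pH 7 sodium acetate; add compound; add heparin (20 uM final); incubate 6 hr, 37 C; add ThT (30 uM final); after 1 hr ambient, read FP.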
Tau fibril ThT – inhibitors of human tau fibril formation, thioflavin T binding. AID 1460. 2.1% of 270,000 active. Potency, µM (series often up to 57.4 µM), without a hit: at the top dose activity, negative = inhibition, hits mostly inhibitors. recombinant tau K18 P301L, heparin-induced fibrillization, ThT fluorescence; note: potency is the fitted concentration of half-maximal effect; nearly all actives have a fitted effect of over 55% in size
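Using a mix of unlabeled (15 uM) and Alexa 594-labeled (0.24 uM) tau K18 P301L, heparin-triggered fibrillization over 6 hr at 37 C was scored by ThT fluorescence.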
Tau fluor cs – counter-screen for tau fibril formation inhibitors; tau K18 P301L (four-repeat tau fragment) Alexa594 fluorescence, heparin fibrillization; 0.93% of 280,000 active; Potency, µM (series often up to 57.7 µM), for the others: at the highest dose activity change, negative = decrease; note: potency is the fitted concentration of half-maximal effect; nearly all actives have a fitted effect of over 55% in size
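Human K18 P301L tau (15 uM unlabeled plus 0.24 uM Alexa 594-labeled, final) in 100 mM sodium acetate pH 7 was mixed with compound and 20 uM heparin and incubated 6 hr at 37 C.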
PNC inhibitor – perinucleolar compartment assembly inhibition. PC3M PTB-GFP, PNC prevalence imaging, 16 h; stronger effect = lower value. activity change (PNC), negative = inhibition, % at 10 µM. 3.1% of 140,000 active;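 active = readout at or below -70, meaning at least 70% loss of cells showing the perinucleolar compartment, a nuclear body marking cancer cells; inconclusive = readout between -30 and a set limit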;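 note: plate controls were DMSO wells for no effect and camptothecin positive control wells for full effect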
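Read-out is percentage of cells bearing a perinucleolar compartment, from automated 20x imaging of fixed, Hoechst-stained PC3M PTB-GFP cells. Cells were seeded 4 h, then exposed 16 h to compound (23 nl of library stock) in duplicate plates.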
TexasRed fluor – Texas Red fluorescence interference in TRb-SRC2 counter-screen | 0.29% of 280,000 active | Potency, µM (doses to about 106 µM), for inactives: top-dose fluorescence change, negative = quenching | TRb/SRC2 Texas Red total fluorescence interference; active = well fitted curve in either direction with a large enough effect; inconclusive = small, poorly fitted or top-dose-only effect; note: potency is the fitted concentration of half-maximal effect
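Human TRβ ligand-binding domain (0.6 uM) and Texas Red SRC2 peptide (20 nM) in Tris buffer with 1 uM T3 and 5% DMSO were incubated with pinned compound for 5 hr at ambient temperature. Total fluorescence was computed as S + 2P (555/632 nm).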
TRb-SRC2 inh – disrupts binding of human TR beta to SRC2; P10828; TRbeta-SRC2 peptide binding, fluorescence polarization; receptor liganded with 1 µM T3; Potency, µM (highest dose often 106 µM), without a hit: top-dose activity change, negative = inhibition, hits mostly inhibitors; 0.065% of 280,000 active; AID 1469;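 note: potency is the fitted concentration of half-maximal effect; plate controls were bound peptide for no effect and peptide without receptor for full effect; nearly all actives have a fitted effect of over 50% in size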
Target sequence (P10828 whole entry, looked up): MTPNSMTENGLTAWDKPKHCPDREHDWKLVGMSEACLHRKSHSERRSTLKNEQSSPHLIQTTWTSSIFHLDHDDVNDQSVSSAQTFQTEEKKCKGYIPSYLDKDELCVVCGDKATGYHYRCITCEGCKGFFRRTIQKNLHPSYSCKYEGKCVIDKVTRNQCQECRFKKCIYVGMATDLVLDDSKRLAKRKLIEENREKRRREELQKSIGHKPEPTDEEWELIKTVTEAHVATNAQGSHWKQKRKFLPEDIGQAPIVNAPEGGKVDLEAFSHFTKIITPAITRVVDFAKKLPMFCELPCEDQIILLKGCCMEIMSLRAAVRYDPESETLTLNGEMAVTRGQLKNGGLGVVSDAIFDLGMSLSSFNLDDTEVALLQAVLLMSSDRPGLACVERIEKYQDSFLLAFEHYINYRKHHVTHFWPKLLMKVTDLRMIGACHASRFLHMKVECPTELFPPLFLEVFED
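Quantitative HTS by FP: 0.6 uM TRb LBD, 20 nM labeled SRC2 20-mer, 1 uM T3, 5% DMSO; 5 hr ambient incubation; % activity per concentration and potencies from concentration series.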
* = called active by the depositor; [ ] = remark or other dose. Only some compounds are listed: those with a hit (about 4.6% of all), similar ones and a draw of the others. Unless noted, calls come from the whole dose curve; as a rule, active = well fitted curve in the direction sought with a large enough effect; inconclusive = small, poorly fitted or top-dose-only effect, or another doubt; inactive = no such curve, though single readings can be large; an effect the other way counts as inactive or inconclusive. Unless noted, % is set by controls: 0 for no effect and ±100 for the full control effect.

Screening Cc1ccc(C)c(NC(=O)CSc2nnc(NC(=O)Nc3ccccc3)s2)c1 returned Tau FP inhib inconclusive, Tau fibril ThT 3%, Tau fluor cs -8%, TexasRed fluor -1% and TRb-SRC2 inh -11%.
For CCOC(=O)c1sc2nc(N3CCOCC3)c3c(c2c1N)CCC3 the results were Tau FP inhib 17%, Tau fibril ThT inconclusive, Tau fluor cs inconclusive, PNC inhibitor -96*, TexasRed fluor 0% and TRb-SRC2 inh 5%.
Screening CC(=C\c1ccccc1)/C=C1/SC(=S)N(C(C(=O)O)C(C)C)C1=O (stereo not drawn) returned Tau FP inhib -10%, Tau fibril ThT 25µM*, Tau fluor cs -13%, TexasRed fluor -1% and TRb-SRC2 inh -14%.
`O=C(NC(NNc1ccc([N+](=O)[O-])cc1)(C(F)(F)F)C(F)(F)F)c1ccc(Cl)cc1` gave Tau FP inhib -11%, Tau fibril ThT inconclusive, Tau fluor cs inconclusive, PNC inhibitor -82*, TexasRed fluor -6% and TRb-SRC2 inh -3%.
CC(=O)C(=Nc1ccccc1Cl)NNc1ccc(Cl)cc1 was read as Tau FP inhib inconclusive, Tau fibril ThT 6.3µM*, Tau fluor cs inconclusive, PNC inhibitor -6, TexasRed fluor 3% and TRb-SRC2 inh -13%.
N#C/C(=C\c1ccc(O)c(O)c1)C(=O)c1ccc(O)c(O)c1 was read as Tau FP inhib 0%, Tau fibril ThT inconclusive, Tau fluor cs -25%, TexasRed fluor -6% and TRb-SRC2 inh -3%.
Screening Nn1c(SCC(=O)Nc2ccc3c(c2)OCO3)nnc1-c1ccccc1 returned Tau FP inhib 6%, Tau fibril ThT inconclusive, Tau fluor cs -14%, PNC inhibitor 18, TexasRed fluor 0% and TRb-SRC2 inh -2%.
CCOC(=O)/C(C#N)=C/c1cc2cc(C)c(C)cc2nc1Cl was read as Tau FP inhib 2%, Tau fibril ThT -11%, Tau fluor cs -2%, TexasRed fluor -2% and TRb-SRC2 inh 3%.
For CCN(CC)CCNC(=O)c1[nH]c2ccc(OCc3ccccc3)cc2c1C the results were Tau FP inhib 7%, Tau fibril ThT -12%, Tau fluor cs 20µM*[quencher], TexasRed fluor -2% and TRb-SRC2 inh 2%.
FC(F)(F)c1cccc(NC(=S)NNC(=S)Nc2cccc(C(F)(F)F)c2)c1 was read as Tau FP inhib inconclusive, Tau fibril ThT 28µM*, Tau fluor cs 10µM*[quencher], TexasRed fluor 2% and TRb-SRC2 inh -1%.
For Cc1cccc(C2NC(=O)c3c(sc4c3CCN(C)C4)N2)c1O (stereo not drawn) the results were Tau FP inhib -13%, Tau fibril ThT 16µM*, Tau fluor cs -22%, TexasRed fluor inconclusive and TRb-SRC2 inh -19%[53 µM].
`Cc1cc(C)n(C2CC(=O)N(c3ccc(C)c(Cl)c3)C2=O)n1` (stereo not drawn) gave Tau FP inhib -3%, Tau fibril ThT -13%, Tau fluor cs -19%, TexasRed fluor -3% and TRb-SRC2 inh 2%.
Screening CCOC(=O)CNC(=O)CSc1ncnc2c1nnn2-c1ccc(F)cc1 returned Tau FP inhib 2%, Tau fibril ThT inconclusive, Tau fluor cs -19%, PNC inhibitor -100*, TexasRed fluor -4% and TRb-SRC2 inh 1%.
For CCCCN(CCCNC(=O)c1cc(Nc2ccc(OC)c(OC)c2)nc2ccccc12)c1ccccc1 the results were Tau FP inhib 12%, Tau fibril ThT -16%, Tau fluor cs 7.1µM*[quencher], TexasRed fluor 0% and TRb-SRC2 inh 9%.
For Cc1ccc(C(=O)c2ccccc2C(=O)OCC(=O)Nc2ccc(SC(F)F)cc2)cc1 the results were Tau FP inhib -1%, Tau fibril ThT -1%, Tau fluor cs -5%, PNC inhibitor inconclusive, TexasRed fluor -5% and TRb-SRC2 inh -13%.
Screening O=C(C(=O)c1cccnc1)c1cccnc1 returned Tau FP inhib 3%, Tau fibril ThT -4%, Tau fluor cs -7%, TexasRed fluor 4% and TRb-SRC2 inh -7%.
For CCCc1cc(=O)[nH]c(SCC(=O)NC(=O)OCC)n1 the results were Tau FP inhib -5%, Tau fibril ThT -9%, Tau fluor cs -13%, PNC inhibitor inconclusive, TexasRed fluor 2% and TRb-SRC2 inh 2%.
`O=C1CN(C(=O)CSc2nc(-c3ccccc3)cs2)c2ccccc2N1` gave Tau FP inhib 7%, Tau fibril ThT -6%, Tau fluor cs -20%, PNC inhibitor -91*, TexasRed fluor 1% and TRb-SRC2 inh 1%.
COc1nn(CC(=O)N2N=C(C(F)F)CC2(O)C(F)F)cc1[N+](=O)[O-] (stereo not drawn) was read as Tau FP inhib -3%, Tau fibril ThT -2%, Tau fluor cs -1%, PNC inhibitor -90*, TexasRed fluor 1% and TRb-SRC2 inh -18%.
`CCOC(=O)c1cccc(NC(=O)N2CCC(CN3CCc4ccccc4C3)CC2)c1` gave Tau FP inhib 1%, Tau fibril ThT -5%, Tau fluor cs -6%, TexasRed fluor -7% and TRb-SRC2 inh 3%.
Cc1cc(C)n2nc(/C(C#N)=C/c3ccccn3)c(C#N)c2n1 was read as Tau FP inhib inconclusive, Tau fibril ThT 22µM*, Tau fluor cs inconclusive, TexasRed fluor -6% and TRb-SRC2 inh 5%.
For COCCN=C1NN=C(c2ccc(NC(C)=O)cc2)CS1 the results were Tau FP inhib inconclusive, Tau fibril ThT 28µM*, Tau fluor cs -27%, TexasRed fluor 2% and TRb-SRC2 inh 0%.
CNc1ccccc1 was read as TexasRed fluor -2% and TRb-SRC2 inh 10%.
For Cc1ccc(S(=O)(=O)n2ccc(-c3ccc(OCc4c(F)cccc4Cl)cc3)n2)cc1 the results were Tau FP inhib inconclusive, Tau fibril ThT 7%, Tau fluor cs -6%, PNC inhibitor -100*, TexasRed fluor 1% and TRb-SRC2 inh 8%.
Screening COc1cc(/C=C(\C#N)C(N)=O)ccc1OS(=O)(=O)c1ccc(C)cc1 returned Tau FP inhib 2%, Tau fibril ThT -12%, Tau fluor cs -16%, PNC inhibitor -15, TexasRed fluor -2% and TRb-SRC2 inh -9%.
Screening CCOC(=O)c1ccc2nc(NC(NC(C)=O)(C(=O)OC)C(F)(F)F)sc2c1 (stereo not drawn) returned Tau FP inhib 2%, Tau fibril ThT -1%, Tau fluor cs 2%, PNC inhibitor inconclusive, TexasRed fluor 2% and TRb-SRC2 inh -12%.
